According to PubChem BioAssay AID1578 (Sanford-Burnham Center for Chemical Genomics, 2009):
The whole screen tested about 290,000 compounds, of which about 3,000 (1%) were called active. No stated cut-off is given here; in the data, active means inhibition mostly above about 36% (no sharp cut-off); inactive means mostly below about 34%. The sample as a whole holds a higher share of actives than the screen did.

Experiment: NOD1 signaling inhibitors, primary screen, cell-based, luminescence, uHTS (AID 1578);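 further: HEK-293T reporter cells stimulated with the NOD1 agonist gamma-tri-DAP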
Settings: NOD1-driven NF-kB luciferase reporter cells, at 4 µM, hits give high values

inhibition, inactive:
CC(C)C(NS(=O)(=O)c1cccc2nsnc12)C(=O)NC1CCCCC1 (centres undefined) -5.2%
O=C(CCC(=O)NC1CCCCCCC1)Nc1nnc(C(F)(F)F)s1 4.2%
COc1cc(NC(=O)CNc2cccc(S(=O)(=O)N3CCCC3)c2)cc(OC)c1 -2.7%
CC(=O)Nc1ccc(NC(=O)Cc2ccc(-c3ccccc3)cc2)cc1 -16.2%
COc1ccccc1NC(=S)NC(=O)C1CC1 -18.7%
COc1cccc(CN2CCNC(=O)C2CC(=O)N2CCCCO2)c1OC (centres undefined) -10.5%
O=[N+]([O-])c1ccc(N=Nc2c(Cl)cc(O)cc2Cl)cc1 16.5%
CC1/C(=N/O)CC(c2ccco2)NC1c1ccco1 (centres undefined) -0.7%
C/C(=N\N=c1/sc2ccccc2n1C)c1ccccn1 -61.2%
COc1cccc(NC(=O)CC(=O)c2ccc([N+](=O)[O-])cc2)c1 -3.4%
CCOC(=O)c1c(-c2ccccc2)csc1NC(=O)C(C)NCc1ccco1 (centres undefined) 1.6%
COc1ccc(C(=O)/C=C/c2ccc(OCc3ccccc3)cc2)cc1CSCC(=O)O 0.4%
CC(C)Cn1c(N)c(C(=O)COC(=O)Cc2cccs2)c(=O)n(C)c1=O -8.8%
Cc1csc(NC(=O)c2cc3c(s2)CCC3)n1 5.9%
COc1ccc(N=CC2=C(O)c3ccccc3C2=O)cc1 52.5%
Cc1ccc(NC(=O)C(=O)NCc2ccccn2)cc1 -47.6%
Oc1ccccc1CNc1ccc2c(c1)OCCO2 -47.1%
O=C(Nc1cccnc1)c1ccc(COc2ccccc2Br)cc1 -8.4%
O=C(c1ccccc1)N1CCN2C(=O)c3ccccc3C12c1ccc(Cl)cc1 (centres undefined) -44.9%
COCC(C)n1c(SC(C)C(=O)NC2CCCCC2C)nc2ccccc2c1=O (centres undefined) -27.1%
CC(=O)Nc1ccc(NC(=O)c2cc(=O)c3cc(C)c(C)cc3o2)cc1 -7.3%
CN(Cc1ccccc1)C(=O)CCC(=O)N(C)Cc1ccccc1 -41.2%
COc1ccc(C(=O)Nc2nnc(Cc3ccccc3)s2)c(OC)c1 -43.9%
CC(=O)Nc1ccc(NC(=O)COC(=O)/C(=C/c2ccccc2)n2nnnc2C)cc1 -15.3%
Cc1nn(C)cc1CN1CCC(n2nccc2NC(=O)CCCc2ccccc2)CC1 -26.7%
COc1ccc2[nH]c3c(c2c1)CCC/C3=N\N -3.8%
O=C(NNS(=O)(=O)c1ccccc1)C1CC(c2cccnc2)=NO1 (centres undefined) -32.5%
CCN(CC)CCNC1=CC(=O)OC12CCCCC2 -19.3%
CSc1nnc(CNS(=O)(=O)c2ccc(Cl)cc2)n1C -7.4%
O=Cc1cn(CCC(=O)O)nc1-c1cccc(Br)c1 -28.9%
CCOc1cc(/C=C(/NC(C)=O)C(=O)O)cc(Cl)c1OCc1cccc(Br)c1 -9.8%
O=C(Cn1nnc(-c2ccc3c(c2)OCO3)n1)NCc1ccccc1 4.7%
Cc1cc(-c2ccc(C)c(S(=O)(=O)NCc3cccc(Br)c3)c2)on1 -20.4%
COc1ccc(/C=N/Nc2ncccc2[N+](=O)[O-])c(OC)c1 -42.4%
CC(=O)Nc1ccc(Nc2nc(-c3sc(NC(C)=O)nc3C)cs2)cc1 32.9%
CCN(CC)CCNC(=O)c1cn(CC)c2ccc(S(=O)(=O)N(C)C)cc2c1=O -4.5%
O=C(NCCc1ccccc1)C1CCC(=O)N1CCc1ccccc1 (centres undefined) 2%
COc1cc(/C=N/NC(=O)c2sc(N)c(C#N)c2C)ccc1O -14.2%
N#C/C(=C\c1ccncc1)c1nc2c(s1)CCCC2 -9.5%
CC(C)c1ccc(NC2CCCN(C(=O)c3ccc(N4CCOCC4)cc3)C2)cc1 (centres undefined) -4%
O=Cc1s/c(=N\S(=O)(=O)c2ccccc2)n(CCCCl)c1Cl 17.3%
CC(Cl)C(=O)N1c2ccccc2CCc2ccccc21 (centres undefined) 19.8%
O=C1c2ccccc2N2C(=O)c3ccccc3[C@H]2N1c1ccccc1 -14.4%
O=C(Cn1c(O)c(/C=C2\C=Nc3ccccc32)sc1=O)N1CCOCC1 12.6%
Cc1ccc2cccc(N)c2n1 -43.8%
CCC(=O)Nc1ccc(N2CCCCC2)cc1 0.2%
O=C(COC(=O)c1ccco1)Nc1ccccc1[N+](=O)[O-] -4.7%
CC1(C)CC(=O)C=C(Nc2cc(-c3ccccc3)[nH]n2)C1 -25.9%
CCCCCn1c(C)c2c(OCC)cccc(=O)c2c1C -1%

inhibition, active:
COc1cccc(-c2nc(-c3ccccn3)no2)c1 65%
Cc1cccc2c(N)c3c(nc12)CCCC3 (tested in a mixture with another compound) 53.2%
COc1ccc(/C=C/C(=O)c2ccc(NC3=NCCCS3)cc2)cc1OC 44.3%
O=C1N/C(=N\N=C\c2cccnc2)SC1Cc1ccc(SC(F)F)cc1 (centres undefined) 106%
Oc1ccc(N=Nc2ccc3c(c2)OCO3)c2ccccc12 109%
ClCc1nc2ccccc2c2ccccc12 64.7%
c1ccc(-c2cccc(-c3ccccn3)n2)nc1 90.2%
Cc1[nH]n(-c2ncc(-c3ccc(Cl)cc3)s2)c(=O)c1C(c1ccc(Cl)cc1)C(C#N)C#N (centres undefined) 67.3%
O=C(NCC1CCCO1)c1ccc(Oc2ccc([N+](=O)[O-])cc2)cc1 (centres undefined) 42.4%
O=C(Nc1cccc(Cl)c1)Nc1nnc(-c2ccncc2)s1 95.7%
